Compound activity (PubChem BioAssay)
A selection: hits, their analogues and other compounds. The true share with any hit is near 1.7%.
TLR4-MyD88 BLA – TLR4-MyD88 interaction inhibition in cells | actives 0.18% (n = 200,000) | O00206+Q99836 | inhibition, % at 8.4 µM | HeLa CL3-4 TLR4/MyD88 BLA complementation, FRET ratio | AID 861; in the data active = inhibition above about 25%;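 also: 0% = vehicle and 100% = reference inhibitor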
NOD2-RIPK2 inh – blocks binding of human NOD2 to RIPK2; CHO BLA complementation NOD2-RIPK2, CCF4 ratio; O43353; actives 0.38% (n = 360,000); AID 624267; inhibition, % at 4.98 µM; in the data active = inhibition above about 21%;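 also: 0% = vehicle only and 100% = reference blocker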
Target sequence (O43353 whole entry, looked up): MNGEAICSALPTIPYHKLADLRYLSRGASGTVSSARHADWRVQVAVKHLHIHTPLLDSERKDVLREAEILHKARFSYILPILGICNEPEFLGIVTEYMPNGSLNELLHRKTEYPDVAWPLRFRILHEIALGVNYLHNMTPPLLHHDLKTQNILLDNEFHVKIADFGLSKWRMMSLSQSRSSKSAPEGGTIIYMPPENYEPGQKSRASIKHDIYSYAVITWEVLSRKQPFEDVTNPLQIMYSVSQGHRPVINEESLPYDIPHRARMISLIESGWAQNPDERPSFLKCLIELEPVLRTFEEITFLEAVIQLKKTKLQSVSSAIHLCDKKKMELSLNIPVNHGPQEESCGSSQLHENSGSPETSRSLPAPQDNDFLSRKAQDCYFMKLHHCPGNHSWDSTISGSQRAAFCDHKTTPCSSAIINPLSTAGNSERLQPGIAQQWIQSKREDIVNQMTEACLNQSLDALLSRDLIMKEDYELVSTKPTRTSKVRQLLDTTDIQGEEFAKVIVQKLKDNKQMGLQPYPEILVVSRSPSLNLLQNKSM
ABCB6 inh 2 – human ABCB6 transporter inhibition. fluorescence ratio to DMSO, % at 10 µM. K562-ABCB6 porphyrin accumulation, flow cytometry, 1 h; hits give low values. actives 0.19% (n = 360,000). Q9NP58. AID 602162;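 active = fluorescence ratio to DMSO below 75%, the collection mean minus 3 SD; inconclusive = too few cells collected in the well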;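 also: signal is porphyrin accumulated inside mitochondria; 100% equals median channel fluorescence of DMSO control wells; lower ratio means ABCB6 inhibition with less porphyrin fluorescence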
TLR9-MyD88 block – blocks human TLR9 binding to MyD88. inhibition, % at 4.98 µM. actives 0.21% (n = 340,000). CHO BLA complementation TLR9-MyD88, CCF4 FRET ratio. Q9NR96+Q99836;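 active = inhibition above the mean over all tested compounds plus 3 SD, cut at about 21% in these data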;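 also: 0% = DMSO only wells and 100% = clavulanate BLA inhibitor control wells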
Myeloid diff MLP – compounds promoting myeloid differentiation; ER-HoxA9 myeloid progenitors, lysozyme-GFP differentiation, flow cytometry; calls only at 10 µM; actives 1% (n = 360,000);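 active = normalized GFP-positive differentiation at or above the plate's own cutoff, the solvent-only control mean plus 3 SD; inconclusive = no clear call, values can overlap the other calls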;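 also: cells exposed to compound for four days before flow analysis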
Starred values were filed as active, the others as inactive; i = inactive; ? = inconclusive; nt = no result given; + = active, no number; ! = a repeat was not active.

SMILES	TLR4-MyD88 BLA	NOD2-RIPK2 inh	ABCB6 inh 2	TLR9-MyD88 block	Myeloid diff MLP
C#CCNC(=O)C1=C[C@@H](C)[C@H](CCCO)[C@@H](OCC)O1	nt	7	98	3	i
COc1ccccc1NS(=O)(=O)c1cc(NC(=O)c2ccc3c(c2)OCCO3)ccc1C	-11	3	94	1	i
COC(=O)[C@@]1(C)[C@H]2C(=O)N(C)C(=O)[C@H]2[C@H]2CN(C)C(=NC3CCCCC3)N21	nt	-5	104	-3	i
CCN(CC)c1nc(N)c2c(N)n(-c3ccccc3C)c(=S)c(C#N)c2c1C#N	16	-6	102	1	+
Cc1c(Br)c(C(N)=O)nn1C	-7	0	105	2	i
Cc1ccc2c(c1)c(C)c(C)n2CC(O)Cn1nc(C)cc1C (centres undefined)	-2	-6	118	-9	i
COc1ccc(CN2CCN(S(=O)(=O)c3ccc(NC(C)=O)cc3)CC2)c(OC)c1OC	-8	5	97	-1	+
Nc1nc(Cl)cc(NCCc2ccccc2)n1	-7	nt	nt	nt	nt
COc1ccc(/C=c2\s/c(=C/C(=O)c3ccc(C)cc3)[nH]c2=O)c(OC)c1	-4	-2	128	-3	+
Cc1ccc(C)c(S(=O)(=O)NCc2ccc(C(=O)N3CCN(C)CC3)cc2)c1	6	-21	110	2	i
COc1ccc(Nc2c3c(nc4ccccc24)CCC3)c(OC)c1	nt	8	96	2	i
O=[N+]([O-])c1ccc(-c2ccc(/C=N/Nc3nc(N4CCCCC4)nc(N4CCCCC4)n3)o2)cc1	25	4	i	nt	+
Cc1ccccc1NC(=O)n1ncc2cc(Cl)ccc21	nt	-5	99	2	i
COc1cc(C)c(NC(=O)c2cccc(S(=O)(=O)N3CCCC3)c2)cc1OC	nt	2	99	-10	i
COc1ccc2c(-c3ccccc3)cc(SCC(N)=O)nc2c1	nt	-7	96	-8	+
CCCCN(CCCC)C(=O)CSc1nnc(-c2cc(OC)c(OC)c(OC)c2)o1	5	2	98	-9	i
CC(C)(C)n1nc2c(c1NC(=O)COc1ccc(F)cc1)CS(=O)(=O)C2	nt	-14	104	-13	i
N#CC(C#N)=c1ccc2c(c1)N1C3=C(CCCC3)CC3CCCCC31N=2 (centres undefined)	5	0	130	1	+
N#Cc1cc(C(=O)c2cc(F)ccc2O)cn(-c2nccs2)c1=O	5	3	211	-11	+
O=C(/C=C/c1ccncc1)c1ccc(NC(=O)c2ccccc2F)cc1	9	64*	91	25*	?
COc1cc(-c2nnc(SCC(=O)N(Cc3ccccc3)C(C)(C)C)o2)cc(OC)c1OC	8	-5	92	16	+
COc1ccc(NC(=O)C2Cc3c(-c4cccc(C(C)=O)c4)ccnc3O2)cc1OC (centres undefined)	nt	-33	90	nt	?
COc1ccccc1C(=O)NC(CCSC)C(=O)NCCCSc1ccccc1 (centres undefined)	nt	-5	99	-9	i
CCCc1nc(SCC(=O)N2CCC(Cc3ccccc3)CC2)c2c(=O)n(C)c(=O)n(C)c2n1	0	-1	92	9	+
O=C(CS(=O)(=O)Cc1ccccc1)N1CCN(c2ccccc2F)CC1	nt	1	103	-16	i
SMILES	TLR4-MyD88 BLA	NOD2-RIPK2 inh	ABCB6 inh 2	TLR9-MyD88 block	Myeloid diff MLP
Cn1c(=O)oc2cc(S(=O)(=O)N3CCN(c4ccccc4)CC3)ccc21	-14	-1	118	-4	+
C=CCn1c(SCC(=O)Nc2nccs2)nnc1-c1cc2cccc(OC)c2o1	-6	0	72*	4	i
O=C(CCN1CCN(c2ccc(F)cc2)CC1)Nc1ccccc1F	3	-22	95	7	i
Cc1ccc(C(=O)/C=C/c2c[nH]c3ccccc23)cc1	25	25*	110	16	i
CNC(=O)/C(C#N)=C/c1c(N2CCCCCC2)nc2ccccn2c1=O	nt	-5	222	4	+
O=C(O)CN(CC(=O)O)CC(=O)O	nt	-3	105	7	+
CN(C(=O)C1CC1)C1CCS(=O)(=O)C1 (centres undefined)	nt	-5	98	3	i
CC1(C)CC(=O)C=C(c2ccc(Oc3ccccc3)cc2)C1	nt	2	99	-4	i
COc1cc(C2C(C#N)=C(C)NC3=C2C(=O)c2ccccc23)cc(OC)c1OC (centres undefined)	2	4	97	9	+
COc1cc(OC)cc(-c2nnc(SCC(=O)N(Cc3ccccc3)C(C)(C)C)o2)c1	-2	-1	99	-2	+
CCN1CCN(CCNC(=O)c2ccc(/C=C3/Sc4ccccc4N(Cc4ccccc4C)C3=O)cc2)CC1	11	12	105	11	+
Cc1nc(N2CCN(Cc3ccccc3)CC2)nc2c1C(=O)CC(c1ccco1)C2 (centres undefined)	3	4	95	2	i
CCOC(=O)[C@]12CCCC=C1N(Cc1ccccc1)C(=O)[C@H](CC(=O)N1CCC(c3ccccc3)CC1)C2	nt	-10	nt	nt	i
Nc1ccccc1NC1CCCCC1	-4	-13	127	-2	+
COc1ccc2c(CC(=O)N3CCN(S(=O)(=O)c4ccc(F)cc4)CC3)coc2c1	nt	5	95	-5	+
Cc1ccccc1-n1c(SCC(=O)c2c(N)n(C)c(=O)n(C)c2=O)nnc1-c1cccnc1	6	1	101	-3	i
O=c1c2ccccc2nc(COc2ccccc2)n1/N=C/c1cn[nH]c1-c1ccccc1	2	-5	102	3	+
CC1CN(Cc2cc(=O)oc3cc(O)c(Cl)cc23)CC(C)O1 (centres undefined)	nt	-9	98	-21	i
Cc1cc(C)cc(NC(=O)/C(C#N)=C/c2cn(CC(=O)NCc3ccco3)c3ccccc23)c1	0	-2	93	5	i
CCn1cc([N+](=O)[O-])c(C(=O)N2CCCC2)n1	-2	-9	102	-5	+
O=C1NC(N2CCOCC2)=N/C1=C/c1ccc2c(c1)OCO2	-2	-2	100	-2	i
Cc1ccsc1C1CC(=O)Nc2ccccc2S1 (centres undefined)	nt	2	103	-1	+
O=S(=O)(c1cccc(Cl)c1)N1CN(CC2CCCO2)c2nc3ccccc3nc21 (centres undefined)	nt	-3	94	-7	+
